Data published in ChEMBL document CHEMBL4513216, “Probing the Open Global Health Chemical Diversity Library for Multistage-Active Starting Points for Next-Generation Antimalarials” (ACS Infect Dis, 2020).
Among all 69,000 compounds or so, about 8,600 (12%) showed an effect of 50% or more. The entries come from a sample that favours strong results as a whole.

What follows are compounds tested on Plasmodium berghei (assay: Screen against P. berghei liver stage (PbLuc), transformed with Luciferase, at 10uM). Conditions: tested at 10 uM.
Assay type: functional, HepG2

Structure (SMILES)	INHIBITION [%]
Cc1nnc2ccc(N3CCN(CCc4ccccn4)CC3)nn12	-57.4
COc1c(CNCCNC(=O)c2ccc(C)c(F)c2)c(C)nn1C	11.2
CC(C)C1=NOC2(CCN(C(=O)C3CCCC3)CC2)C1	20.9
CCCn1ccc2ccc(NC(=O)N(C)CCOC)cc21	20.5
COc1cccc(C(=O)N2CCN(C(=O)CCCn3ccnc3)CC2)c1	40.9
COc1ccc(Cl)cc1S(=O)(=O)N1C[C@H]2CC[C@@H](C1)N(C)C2=O	48.9
O=C(CCC(=O)N1CCCC1c1ccsc1)N1CCOCC1 (stereo unspecified)	7.24
CC(=O)N1CCC2(CCN(Cc3cccc(F)c3)CC2)CC1	-12.1
CN(C)c1cc(C(=O)Nc2ccccc2C(=O)NC(C)(C)C)ccn1	7.4
Cc1ccc(-c2ccnc(N3CCC4(CCO4)CC3)n2)c(C)n1	36.5
c1cncc(CN2CC[C@@H]3O[C@H](COCCN4CCCC4)CC[C@@H]32)c1	-51
Cc1ccc(CNC(c2ccccc2)c2nccn2C)cc1C (stereo unspecified)	54.9
Cc1nn(C)cc1-c1cc(C(=O)N2CCc3ncc(Cl)cc3C2)no1	38.65
O=C(CCCc1cn[nH]c1)N1C[C@@H](CN2CCOCC2)[C@@H](CO)C1	2.3
COC(=O)CSCc1nc(-c2ccc(Cl)cc2)no1	48.8
CSc1ncc(C(=O)N2CCN(c3ccccc3C)CC2C)cn1 (stereo unspecified)	44.8
CCCOC(=O)NCCC1CN(c2cnn(C)c(=O)c2)CCO1 (stereo unspecified)	45.3
CSc1ncccc1C(=O)N1CCCC1c1ccc(C(=O)N(C)C)s1 (stereo unspecified)	65.2
O=C(NCc1nnc2ccccn12)N1CCOC(c2ccsc2)C1 (stereo unspecified)	32
O=C(N1CCCC1)N1CCCC(c2nccn2Cc2ccncc2)C1 (stereo unspecified)	-14.6
O=C(c1cscn1)N1C[C@H]2CCC[C@@]2(COCc2ccccn2)C1	64.7
OCCCN1CCCC1c1nc(Cc2ccc(F)cc2)no1 (stereo unspecified)	14.9

Structure (SMILES)	INHIBITION [%]
Cc1noc(C)c1CC(=O)NCC(C)N1CCOCC1 (stereo unspecified)	46.1
Cc1ccc(OCCC(=O)NC2CCc3nccn3C2)cc1 (stereo unspecified)	22.1
O=S(=O)(NCC1CCOC1)N1CCc2ccccc2C1 (stereo unspecified)	27.5
Cn1nc2c(cc1=O)CN(Cc1nc(-c3ccsc3)no1)CC2	-7.31
NC(=O)C1CCN(Cc2csc(-c3ncccn3)n2)CC1	55.05
CC(=O)N(Cc1ncc(C(C)C)o1)C1CCN(Cc2cc(C)no2)C1 (stereo unspecified)	13.95
C[C@H](O)CNc1cc(-c2ccncc2)ncn1	54.5
Cn1ncc2c(=O)[nH]c(CN(Cc3ccco3)C3CC3)nc21	47
COc1ccc2c(c1)CCN(CCC(=O)NC1CCCCC1)CC2	6.8
Cc1nc(C(=O)N2CC[C@@]3(C[C@@H](NS(C)(=O)=O)CCO3)C2)cs1	62.5
Cc1nn(C(C)C)c2cnn(CC(=O)N3CCN(C)CC3)c12	21.7
COCC(=O)NCC[C@H]1CC(C)(C)Oc2ccc(OC)cc21	1.11
Cn1ccc(NC(=O)NC2CCCN(c3ccccc3Cl)C2=O)n1 (stereo unspecified)	74
CCCNC(=O)c1nn(CC)cc1NC(=O)c1c(C)nn(C)c1C	-4.56
Cc1nn(C)c2c(N3CCSCC3)nc(C3CC3)nc12	22.6
COc1ccccc1OCCCc1cncc(C(N)=O)c1	80.2
CCN(C(=O)c1ccc2nnc(C3CCN(CCOC)C3)n2c1)C(C)C (stereo unspecified)	34
CCC(CNC(=O)Cc1c(C)noc1C)N1CCCC1 (stereo unspecified)	57.3
CC(C)NC1CCCc2nc(-c3ccccc3)ncc21 (stereo unspecified)	-36.3
COCCN1CCCC2(CCN(c3cc(C)c(C#N)c(C)n3)C2)C1=O (stereo unspecified)	-8.25
Cc1nc(CN2CC3(CCN(c4ncccn4)C3)CC2=O)cs1 (stereo unspecified)	18.2
COc1ccc(OC)c(-n2cnnc2CN)c1	45.7

Structure (SMILES)	INHIBITION [%]
CC(NC(=O)NCCOc1ccc(Cl)cc1)c1nncn1C (stereo unspecified)	39.7
Cc1nn(C)c2c(=O)n(Cc3ccc(C#N)cc3)nnc12	8.15
CC(=O)N1CCN(C(=O)c2cc(-n3cnnn3)ccc2Cl)CC1	6.32
CCn1ncnc1C(C)Nc1cc(C2CCNCC2)nc(C)n1 (stereo unspecified)	-63.5
Cc1nccn1-c1ccc(C(C)Nc2cnn(C)c(=O)c2Cl)cc1 (stereo unspecified)	52.6
CCOC(=O)CSc1nnc(C(N)CC(C)C)o1 (stereo unspecified)	-28.4
CC(=O)Nc1ccc(CNC(=O)CNCc2snnc2C)cc1	52.2
O=C(c1cncs1)N1CCOC(c2cc(CCO)[nH]n2)C1 (stereo unspecified)	-4.5
Cc1cc(C)cc(OCCN(C)Cc2cscn2)c1	28.1
CN1CCCC1CNC(=O)CCCOc1cccc(F)c1 (stereo unspecified)	11.5975
COCC(=O)Nc1nnc2n(Cc3cccc(OC)c3)[nH]c(C)c1-2	-14.8
Cc1nnc([C@@H]2CC[C@@H]3[C@@H](CCN3CC3CCOCC3)O2)o1	-13.7
Cc1oncc1C(=O)N1CC[C@H]2C[C@H](c3ccncn3)O[C@@H]2C1	11.3
c1cnc(NCc2ncn3c2CN(Cc2cccnc2)CCC3)nc1	36.1
O=C(c1nc2sccn2c1-c1ncc[nH]1)N1CCCCC1	50.2
O=C(c1cccnc1)N1CCC2(CC1)COCCN(c1ncccn1)C2	16.8
CC(C)(C)C(=O)NCCn1ccc(-c2ccccn2)n1	-43.7
Cc1cc(C(=O)N2CCCC3(CNC(=O)O3)C2)c2c(C)nn(C)c2n1 (stereo unspecified)	54.1
O=c1[nH]c2c(c(=O)n1C1CCCCC1)CCC2Nc1ccccc1Cl (stereo unspecified)	80.5
Cc1cc2[nH]c(O)nc2cc1NCc1ccc(F)cc1	-5.64
Cc1noc(C)c1CN1CCO[C@H]2CN(Cc3nccn3C)C[C@H]21	0.72
Cc1cc(C(=O)N2CCC(n3cc(CO)nn3)CC2)ccc1F	39.3

Structure (SMILES)	INHIBITION [%]
c1cncc(N2CCOCC3(CCCN(c4nncs4)C3)C2)c1 (stereo unspecified)	43.2
Clc1cccc(-c2noc(CCN3CCN(c4ccncc4)CC3)n2)c1	61.8
O=S(=O)(c1ccccc1)N1CCC[C@]2(C[C@H](OCC3CC3)CO2)C1	19.4
CCc1noc(CS(=O)(=O)Cc2ccccc2C)n1	61.3
c1cnnc(N2CCCC2CNc2ncnc3ccsc23)c1 (stereo unspecified)	52.3
Cn1ccnc1SCCNC1CCN(c2nc3ccccc3s2)CC1	34.1
Cc1ccc(-c2cnn(CC(=O)NC(C)C)c2)cc1	45.7
Cc1cnc(CN2CCC(N(C)Cc3nnc(C)n3C)C2)cn1 (stereo unspecified)	62.3
Cc1cc(-c2nccs2)nc(C2CCN(Cc3ccncc3)CC2)n1	26.7
Cc1cc(NC(=O)NCC(O)COc2ccccc2)n(C)n1 (stereo unspecified)	25.365
Cc1nnsc1CN1C[C@H]2CC[C@@H](C1)N(Cc1c(C)noc1C)C2=O	-42.9
CCC1=NC(SCC(=O)c2ccccc2)c2cc(CC)sc2N1 (stereo unspecified)	79.7
O=c1oc(-c2ccc(F)cc2)nn1CN1CCCCC1	23.7
CCS(=O)(=O)N1CCC2(CC1)CC(Oc1ccccn1)CO2 (stereo unspecified)	0.547
CC(C)Oc1ccc(C(=O)N2CCCSCC2CN(C)C)cc1 (stereo unspecified)	36.6
Fc1cccc(N2CCCC3(CN(Cc4cccnc4)CCO3)C2)c1 (stereo unspecified)	71.9
CN(C)S(=O)(=O)N1CC[C@]2(C[C@H](OCc3ccncc3)CO2)C1	57.1
CN(Cc1noc(C2CC2)n1)C1CCN(Cc2ccc(F)c(F)c2)C1 (stereo unspecified)	-19.945
O=C(C1CCCO1)N1CCc2ncnc(NC3CCC3)c2CC1 (stereo unspecified)	-29.5
c1cnnc(N[C@@H]2CC[C@@H]3CN(Cc4ccc5cc[nH]c5c4)C[C@@H]32)c1	-4.68
O=C(Nc1cccc(F)c1)C1CCCN1c1nccs1 (stereo unspecified)	7.75
CCc1cc(N2CCC3(CCCNC3=O)C2)nc(N2CCOCC2)n1 (stereo unspecified)	70.3

Structure (SMILES)	INHIBITION [%]
N#Cc1cc(F)ccc1NCC1CCS(=O)(=O)CC1	-3.26
NC(=O)N1CCCCCC1C1CCN(c2nccc(C(F)(F)F)n2)CC1 (stereo unspecified)	61.8
OCc1cccc(OCc2ccon2)c1	36.8
Cc1cc(C2CCCN2C(=O)c2csc(-c3cnn(C)c3)n2)on1 (stereo unspecified)	-1.445
CCn1cc(S(=O)(=O)N2CCCC3(CC=CNC3=O)C2)c(C)n1 (stereo unspecified)	-42.9
CN(C)CCOCC1CN(Cc2ccoc2)Cc2nnn(C)c21 (stereo unspecified)	18.5
Cc1nc(Nc2nnc(C)s2)cc(C2CCCN2C2CCCC2)n1 (stereo unspecified)	28
Cc1cc(C)n(CC2CN(Cc3ccc4c(c3)OCCO4)CCO2)n1 (stereo unspecified)	14.3
COC(=O)C(NC(=O)CCOC(C)C)c1cc(F)ccc1F (stereo unspecified)	-19.9
Cc1ccc(C(=O)N2CCOCC3(CCN(C4CCOCC4)C3)C2)o1 (stereo unspecified)	14.1
CCN1CC(C(=O)N2CCc3cc(C(N)=O)n(C)c3C2)CC1=O (stereo unspecified)	32.2
CN(Cc1nnc2n1CCC2)C(=O)c1ccc2c(c1)CCO2	26.4
CCc1c(C)sc2ncnc(N3CCN(C4CCOCC4)CC3)c12	4.15
OC(c1ccccc1)c1cn(C2CCN(Cc3nccs3)CC2)nn1 (stereo unspecified)	18.5
Fc1cccc(C2CCCN2Cc2nnnn2C2CC2)c1 (stereo unspecified)	31.1
CS(=O)(=O)c1ccc(C(=O)N2CCCC(n3cncn3)C2)o1 (stereo unspecified)	21.8
CS(=O)(=O)N1C[C@H]2CC[C@@H](C1)N(C(=O)CCn1cnc3ccccc31)C2	12.9
COc1cccc(CC(=O)N2CCCC(c3nncn3C)C2)c1 (stereo unspecified)	-26.6
